# Reference: PubChem BioAssay AID1159580 (chemical genetic matrix, 2015)
# Where “and” joins values, the source holds several entries; their conditions need not be identical. Identical values can stand only once. Out of some 5,500 compounds screened, about 2,000 (36%) were called active. Inconclusive results (about 18%) are left out. Rule as the data show it: active = normalized growth mostly below about 0.91 (no sharp cut-off); inconclusive = no clear call, values can overlap the other calls; inactive = mostly above about 0.92. The list shows a part of the results.
# Assay: chemical genetic growth profiling, strain panel (AID 1159580);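 also: tested at 20 µM; growth read once vehicle control cultures reached saturation at 30 °C; 1 = growth at the plate median or of vehicle wells; lower values mean less growth of the strain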
# Settings: S. cerevisiae deletion strains, growth OD
structure (smiles),measurement,setting,value
CC[C@@]1(O)C[C@H](O[C@H]2C[C@H](N(C)C)[C@H](O)[C@H](C)O2)c2c(cc3c(c2O)C(=O)c2c(O)cccc2C3=O)[C@H]1C(=O)OC,normalized growth,"locus YAL021C, strain ccr4, stronger effect = lower value",0.653 (active)
same,normalized growth,"locus YAL026C, strain drs2, stronger effect = lower value",0.883 (active)
same,normalized growth,"locus YAL030W, strain snc1, stronger effect = lower value",0.907 (active)
same,normalized growth,"locus YBL061C, strain skt5, stronger effect = lower value",0.891 (active)
same,normalized growth,"locus YBR009C, strain hhf1, stronger effect = lower value",0.783 (active)
same,normalized growth,"locus YBR021W, strain FUR4, stronger effect = lower value",1.06 (inactive)
same,normalized growth,"locus YBR023C, strain chs3, stronger effect = lower value",0.899 (active)
same,normalized growth,"locus YBR171W, strain sec66, stronger effect = lower value",0.994 (inactive)
same,normalized growth,"locus YBR229C, strain ROT2, stronger effect = lower value",0.942 (inactive)
same,normalized growth,"locus YBR231C, strain swc5, stronger effect = lower value",0.823 (active)
same,normalized growth,"locus YBR279W, strain paf1, stronger effect = lower value",0.94 (inactive)
same,normalized growth,"locus YCL011C, strain gbp2, stronger effect = lower value",0.867 (active)
same,normalized growth,"locus YCL016C, strain dcc1, stronger effect = lower value",0.704 (active)
same,normalized growth,"locus YCL029C, strain bik1, stronger effect = lower value",0.854 (active)
same,normalized growth,"locus YCL069W, strain vba3, stronger effect = lower value",0.972 (inactive)
same,normalized growth,"locus YCR088W, strain abp1, stronger effect = lower value",0.946 (inactive)
same,normalized growth,"locus YDL005C, strain med2, stronger effect = lower value",0.967 (inactive)
same,normalized growth,"locus YDL035C, strain GPR1, stronger effect = lower value",0.797 (active)
same,normalized growth,"locus YDL040C, strain nat1, stronger effect = lower value",0.955 (inactive)
same,normalized growth,"locus YDL074C, strain BRE1, stronger effect = lower value",0.765 (active)
same,normalized growth,"locus YDL101C, strain DUN1, stronger effect = lower value",0.786 (active)
same,normalized growth,"locus YDL185W, strain tfp1, stronger effect = lower value",0.853 (active)
same,normalized growth,"locus YDL192W, strain arf1, stronger effect = lower value",0.666 (active)
same,normalized growth,"locus YDR001C, strain nth1, stronger effect = lower value",0.944 (inactive)
same,normalized growth,"locus YDR069C, strain doa4, stronger effect = lower value",0.908 (inactive)
same,normalized growth,"locus YDR101C, strain arx1, stronger effect = lower value",0.8 (active)
same,normalized growth,"locus YDR137W, strain rgp1, stronger effect = lower value",0.631 (active)
same,normalized growth,"locus YDR150W, strain NUM1, stronger effect = lower value",0.945 (inactive)
same,normalized growth,"locus YDR159W, strain sac3, stronger effect = lower value",0.73 (active)
same,normalized growth,"locus YDR162C, strain NBP2, stronger effect = lower value",0.595 (active)
same,normalized growth,"locus YDR195W, strain ref2",1.73 [resistant] (active)
same,normalized growth,"locus YDR297W, strain sur2, stronger effect = lower value",0.928 (inactive)
same,normalized growth,"locus YDR318W, strain mcm21, stronger effect = lower value",0.866 (active)
same,normalized growth,"locus YDR334W, strain swr1, stronger effect = lower value",0.959 (inactive)
same,normalized growth,"locus YDR335W, strain msn5, stronger effect = lower value",0.908 (active)
same,normalized growth,"locus YDR388W, stronger effect = lower value",0.847 (active)
same,normalized growth,"locus YDR392W, strain spt3, stronger effect = lower value",0.676 (active)
same,normalized growth,"locus YDR502C, strain sam2, stronger effect = lower value",0.812 (active)
same,normalized growth,"locus YEL003W, strain gim4, stronger effect = lower value",0.924 (inactive)
same,normalized growth,"locus YEL037C, strain rad23, stronger effect = lower value",0.944 (inactive)
same,normalized growth,"locus YEL061C, strain CIN8 (second series), stronger effect = lower value",0.949 (inactive)
same,normalized growth,"locus YEL061C, strain CIN8, stronger effect = lower value",0.879 (active)
same,normalized growth,"locus YER015W, strain faa2, stronger effect = lower value",0.869 (active)
same,normalized growth,"locus YER016W, strain bim1, stronger effect = lower value",0.925 (inactive)
same,normalized growth,"locus YER110C, stronger effect = lower value",0.921 (inactive)
same,normalized growth,"locus YER111C, strain swi4, stronger effect = lower value",0.989 (inactive)
same,normalized growth,"locus YER155C, strain BEM2 (second series), stronger effect = lower value",0.931 (inactive)
same,normalized growth,"locus YER155C, strain BEM2, stronger effect = lower value",0.944 (inactive)
same,normalized growth,"locus YER167W, strain BCK2, stronger effect = lower value",0.884 (active)
same,normalized growth,"locus YFR010W, strain ubp6, stronger effect = lower value",0.887 (active)
same,normalized growth,"locus YGL078C, strain dbp3, stronger effect = lower value",0.928 (inactive)
same,normalized growth,"locus YGL086W, strain mad1, stronger effect = lower value",0.816 (active)
same,normalized growth,"locus YGL167C, strain pmr1, stronger effect = lower value",0.963 (inactive)
same,normalized growth,"locus YGL173C, strain kem1, stronger effect = lower value",0.913 (inactive)
same,normalized growth,"locus YGL227W, strain vid30, stronger effect = lower value",0.959 (inactive)
same,normalized growth,"locus YGL240W, strain doc1, stronger effect = lower value",0.788 (active)
same,normalized growth,"locus YGL248W, strain PDE1, stronger effect = lower value",0.88 (active)
same,normalized growth,"locus YGL253W, strain hxk2, stronger effect = lower value",0.792 (active)
same,normalized growth,"locus YGR078C, strain PAC10, stronger effect = lower value",0.905 (inactive)
same,normalized growth,"locus YGR135W, strain pre9, stronger effect = lower value",0.875 (active)
same,normalized growth,"locus YGR252W, strain gcn5, stronger effect = lower value",1.06 (inactive)
same,normalized growth,"locus YHR013C, strain ard1, stronger effect = lower value",1.01 (inactive)
same,normalized growth,"locus YHR027C, strain rpn1, stronger effect = lower value",0.785 (active)
same,normalized growth,"locus YHR030C, strain SLT2, stronger effect = lower value",0.899 (active) and 0.963 (inactive)
same,normalized growth,"locus YHR079C, strain IRE1 (second series), stronger effect = lower value",0.89 (active)
same,normalized growth,"locus YHR079C, strain IRE1, stronger effect = lower value",0.981 (inactive)
same,normalized growth,"locus YHR094C, strain hxt1, stronger effect = lower value",0.92 (active)
same,normalized growth,"locus YHR129C, strain ARP1, stronger effect = lower value",0.886 (active)
same,normalized growth,"locus YHR142W, strain chs7, stronger effect = lower value",0.882 (inactive)
same,normalized growth,"locus YHR200W, strain rpn10, stronger effect = lower value",0.788 (active)
same,normalized growth,"locus YIL066C, strain RNR3, stronger effect = lower value",0.79 (active)
same,normalized growth,"locus YIL073C, strain SPO22, stronger effect = lower value",0.538 (active)
same,normalized growth,"locus YIL125W, strain kgd1, stronger effect = lower value",0.918 (active)
same,normalized growth,"locus YIR030C, strain dcg1, stronger effect = lower value",0.871 (active)
same,normalized growth,"locus YJL092W, strain hpr5, stronger effect = lower value",0.804 (active)
same,normalized growth,"locus YJL095W, strain BCK1 (second series), stronger effect = lower value",0.886 (active)
same,normalized growth,"locus YJL095W, strain BCK1, stronger effect = lower value",0.776 (active) and 0.954 (inactive)
same,normalized growth,"locus YJL115W, strain asf1, stronger effect = lower value",0.507 (active)
same,normalized growth,"locus YJL129C, strain trk1, stronger effect = lower value",1.08 (inactive)
same,normalized growth,"locus YJL134W, strain LCB3, stronger effect = lower value",0.924 (active)
same,normalized growth,"locus YJL154C, strain vps35, stronger effect = lower value",0.95 (inactive)
same,normalized growth,"locus YJL164C, strain tpk1, stronger effect = lower value",0.867 (active)
same,normalized growth,"locus YJL166W, strain qcr8, stronger effect = lower value",0.85 (active)
same,normalized growth,"locus YJL168C, strain set2, stronger effect = lower value",0.863 (active)
same,normalized growth,"locus YJL187C, strain SWE1 (second series), stronger effect = lower value",0.871 (inactive)
same,normalized growth,"locus YJR043C, strain POL32, stronger effect = lower value",0.722 (active)
same,normalized growth,"locus YJR066W, strain TOR1, stronger effect = lower value",0.879 (inactive)
same,normalized growth,"locus YKL009W, strain mrt4, stronger effect = lower value",0.897 (inactive)
